According to PubChem BioAssay (NCI):
Compounds without any hit were thinned out: in the full panel of roughly 83,000, 20% have a hit.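 For each line, cells grew in 96-well plates with the test compound present at a single concentration for 48 hours.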 Values without a mark were called inactive. Calls of active or inactive are those of the source. The calls were made as follows: active = growth percent below 10; inactive = the rest.

What was measured:
Test in all cases: NCI-60 one-dose screen, 48 h (100 = growth as untreated, 0 = no growth, -100 = all killed)
Conditions in all cases: 10 µM unless noted
T-47D breast = tested on: T-47D breast
BT-549 breast = tested on: BT-549 breast
MDA-MB-435 melanoma = tested on: MDA-MB-435 melanoma
SW-620 colon = tested on: SW-620 colon
MCF7 breast = tested on: MCF7 breast
HCT-116 colon = tested on: HCT-116 colon
HCC-2998 colon = tested on: HCC-2998 colon
KM12 colon = tested on: KM12 colon

Structure (SMILES) | growth (T-47D breast) | growth (BT-549 breast) | growth (MDA-MB-435 melanoma) | growth (SW-620 colon) | growth (MCF7 breast) | growth (HCT-116 colon) | growth (HCC-2998 colon) | growth (KM12 colon)
CCOC(=O)Cn1c(C)c(/C=N/NC(=O)c2cc3c(ccc4ccccc43)o2)c2ccccc21 | 58.7% | 35.3% | -11.4% (active) | 30.4% | 17% | 8.16% (active) | 31.3% | 15.6%
O=c1ccn(Cc2cn(-c3c4ccccc4nc4ccccc34)nn2)c(=O)[nH]1 | 38% | 100% | 99.4% | – | 36.4% | 92.4% | 90.5% | 104%
CNc1nc2c(s1)C(c1cc(F)ccc1F)CC(=O)N2 (stereo not given) | 63.6% | 80.5% | -51.6% (active) | – | 36.5% | 53.5% | 88.1% | 52.9%
CC(C)c1cc(C(C)C)c(S(=O)(=O)Oc2ccc(NC(=O)c3ccc(Cl)cc3)cc2)c(C(C)C)c1 | 7.98% (active) | 20.4% | 41.4% | 21.7% | 16.3% | 8.78% (active) | 26.3% | 18.4%
Cc1nc2ccccc2n1CC1C(=O)NC(=O)NC1=O | 107% | 121% | 101% | 108% | 100% | 104% | 127% | 103%
NCCOc1ncccc1/C=C1\c2ccccc2-c2ccc(C(F)F)cc21 | 51.5% | 87.3% | 82.3% | 38.4% | 21.6% | 42.1% | 24.2% | 78.8%
CCCCCCCNC(=O)CCCNc1ncnc2c1ncn2-c1cccc(C(C)O)c1 (stereo not given) | 74.1% | 93.5% | 97.5% | 101% | 86.6% | 104% | 103% | 95.6%
O=[N+]([O-])c1ccc(Cl)c(-c2cc(CCCCO)on2)c1 | 88.8% | 99.7% | 103% | 104% | 100% | 105% | 108% | 104%
Brc1c[n+](Cc2ccc3ccccc3c2)cn1Cc1ccc2ccccc2c1 | 6.91% (active) | -12.1% (active) | -32.1% (active) | 37.7% | 14.3% | 17% | -28.5% (active) | -73.5% (active)
COc1cc2cc(Oc3ccc(NC(=O)Nc4cccc(C(F)(F)F)c4)cc3)c(C)nc2cc1OCCN1CCOCC1 | 30.3% | 70.8% | 30.4% | 36.9% | 9.35% (active) | 17.4% | 89.2% | 29.8%
CCN1C(=O)N(CC)C2Nn3c(s/c(=C4\C(=O)N(CC(C)C)c5ccccc54)c3=O)=NC21 (stereo not given) | 46% | 52.7% | -45.9% (active) | 35.7% | 26.1% | 14.4% | 76.5% | 31.9%
COc1ccc(C(=O)COC(=O)[C@H](C[Se][Se]C[C@H](NC(=O)c2ccc(Br)cc2F)C(=O)OCC(=O)c2ccc(OC)cc2)NC(=O)c2ccc(Br)cc2F)cc1 | -33.1% (active) | -89.6% (active) | 3.85% (active) | -59.7% (active) | -57.3% (active) | -69.1% (active) | -64.1% (active) | -81.6% (active)
COc1ccc2c(c1)/C(=C/c1sc(=S)n(Cc3ccco3)c1O)C=N2 | 45.3% | 7.24% (active) | -32.7% (active) | – | 21.8% | 11.9% | 44.7% | 23.9%
CCCC1CCC(O)(C(C)(O)C(=O)NC2C(=O)N3NCCCC3C(=O)N(O)C(C)C(=O)N3NCCCC3C(=O)N3NCC(O)CC3C(=O)NC(C)C(=O)OC2C(C)C)OC1CC (stereo not given) | -77.8% (active) | -67.3% (active) | -74.6% (active) | -97.3% (active) | -83% (active) | -57.2% (active) | -93.6% (active) | -88.5% (active)
COc1ccc(-n2c(N)c(-c3nc4ccccc4[nH]3)cc(C#N)c2=O)cc1 | 77.8% | 75.1% | 99.3% | 106% | 87.7% | 88.2% | 108% | 99.9%
CCOC(=O)CCN(C(=O)Nc1ccccc1)C1CCCCC1 | 104% | 118% | 106% | 102% | 98.4% | 102% | 74.8% | 108%

Structure (SMILES) | growth (T-47D breast) | growth (BT-549 breast) | growth (MDA-MB-435 melanoma) | growth (SW-620 colon) | growth (MCF7 breast) | growth (HCT-116 colon) | growth (HCC-2998 colon) | growth (KM12 colon)
CCc1ccccc1-n1c(N)c(C#N)c(-c2ccc(Cl)cc2)c(C#N)c1=O | 101% | 173% | 119% | 102% | 103% | 103% | 107% | 95.8%
COc1ccc(OC)c(/C=C/C(=O)N/N=C/c2ccc(Cl)cc2)c1 | 29.5% | 63.5% | -32.4% (active) | 19.9% | 8.93% (active) | 5.72% (active) | 2.34% (active) | 18%
CN1C(=O)CNC(=O)[C@H](NC(=O)c2nc3ccccc3cc2O)CSSC[C@H]1C(=O)NCCc1nc2ccccc2cc1O | 65.3% | 79.4% | 42.4% | 34% | 47.5% | 80% | 67.7% | 30%
Cc1nc2ccccc2c(/C=C/c2ccc(Cl)cc2)c1C(=O)/C=C/c1ccc(C(F)(F)F)cc1 | -18.2% (active) | -51.7% (active) | -95.4% (active) | -57.5% (active) | -29.6% (active) | -53.6% (active) | -81.3% (active) | -74.1% (active)
O=C1/C(=C/c2ccc(F)cc2)Sc2c(Br)cccc21 | 43.4% | 87% | 102% | 89.4% | 20.1% | 85.8% | 99.3% | 86%
O=c1c2cc(F)cc(Cl)c2sc2c(NCCCNCCO)nc3ccccc3c12 | 101% | 82.4% | 61.1% | -32% (active) | 64.6% | 65.1% | 60.9% | 66.7%
COc1ccc(-c2nc(NCCO)[nH]c(=O)c2C#N)cc1 | 82.8% | 103% | 103% | 106% | 91.9% | 102% | 103% | 95.8%
CCOc1c(B(O)O)cccc1-c1nc2ccc3[nH]ncc3c2c2c1CCCC2 | 75.5% | 25.1% | 90.1% | 38.3% | 59.4% | 34.8% | 51% | 32.2%
[O-][n+]1c2ccccc2[n+]([O-])c2c3ccccc3[nH]c21 | 2.23% (active) | 81.3% | 110% | – | 19.4% | 10.3% | 69.2% | 90.1%
CCCCCCn1c(-c2ccc(C(=O)O/N=C(\N)c3ccc4ccccc4c3)cc2)nc(-c2ccccc2)c1-c1ccccc1 | 28.9% | 79.6% | – | 71.8% | 37.9% | 40.5% | 93.8% | 68.6%
COc1c(C2CC(=O)Nc3c2c(C)nn3-c2nc3ccccc3[nH]2)cc2c(c1OC)OCO2 (stereo not given) | 43.8% | 47.8% | -32.7% (active) | – | 24.1% | 28.5% | 94.1% | 45.9%
O=CN1N=C(c2ccc(Nc3ccnc4cc(Cl)ccc34)cc2)CC1c1ccccc1 (stereo not given) | 31.7% | 39.1% | 8.64% (active) | – | 18.2% | 24% | 36.2% | 35.9%
COc1cc2cc(Oc3ccc(NC(=O)Nc4ccc(Cl)c(C(F)(F)F)c4)cc3)c(C)nc2cc1OCCN1CCOCC1 | 22.6% | 48.6% | 15.5% | – | 4.87% (active) | 10.3% | 36.9% | 14.9%
N/C(=N\c1nc2ccccc2s1)NC(=O)Nc1cccc2ccccc12 | 38.5% | 71.6% | -27.7% (active) | – | 23.1% | 0.264% (active) | 38.9% | 14.7%
CCOC(=O)C1=C(N)Oc2c(sc3c(C)cccc23)C1c1ccc(F)cc1 (stereo not given) | 28% | 18.1% | – | 22.4% | 7.39% (active) | 9.01% (active) | 9.19% (active) | 9.22% (active)
COc1cccc(-c2nc(-c3ccc(NS(=O)(=O)c4ccccc4)cc3)[nH]c2-c2ccnc(Br)c2)c1 | 14.2% | 51.3% | – | 34.3% | 9.68% (active) | 17% | 21.8% | 8.67% (active)
